Screening data from PubChem BioAssay.
Tg IFNy HTS: T. gondii growth inhibition with IFN-gamma, primary screen, cell-based; Toxoplasma gondii growth in IFN-gamma-treated host cells; active compounds read low; activity change, negative = inhibition, % (no concentration beside the values); 69,000 compounds, 3.8% hits; AID 1259416, 2018; in the data active means activity change below about -70%, passing the limit was not always enough;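 further: host cells are HeLa cells infected with Toxoplasma gondii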
Large screens that a line does not name were inactive; ! = repeats disagree. This excerpt belongs to a sample that is enriched for hits.

O=C(c1ccco1)N1CCCn2c(nc(CN3CCCC3)cc2=O)C1	none
CCSc1ncc(CN(C)Cc2n[nH]c3c2CCCC3)cn1	none
COc1ccc(C(=O)N2CCc3c([nH]c4ccccc34)C2c2ccc(F)cc2)cc1OC (centres undefined)	none
Cc1[nH]c2ccc(CNC(=O)C(c3cccnc3)N3CCOCC3)cc2c1C (centres undefined)	none
CC1(C(=O)NCc2ccc(F)cc2F)CCN(C(=O)c2cccs2)CC1	none
Cc1cc(C)n(CC(=O)Nc2ccc3oc(C)cc3c2)n1	none
O=C(CCc1ccccc1)N1CCC2(CC1)Nc1cc(F)ccc1-n1cccc12	none
Cc1ccc2nc(NC(=O)C(C)(C)C)[nH]c(=O)c2c1	none
CCc1nccc(CN2CCC(CNC(=O)C3CCC(C)CC3)C2)n1 (centres undefined)	none
CCOC(=O)C1CCN(Cc2cc(OC)c(OC)cc2OC)CC1	none
CCOc1ccc(NC(=O)c2cncc(NS(=O)(=O)c3ccc(Br)cc3)c2)cc1	none
O=C(c1ccccc1)c1cc(C(=O)c2ccccc2)c(-c2ccccc2)nc1-c1ccccc1	Tg IFNy HTS -89
COc1cc(C(=O)NCCCn2ccnc2C)nc(OC)n1	none
CCOc1ccc(NC(=O)N2CCc3nc(-c4cccc(OC)c4)sc3C2)cc1	none
CCCCN(C)C(=O)c1nc(-c2cccc(F)c2)n2c1CCCCC2	none
O=C(c1ccncc1)N1CCc2c([nH]c3ccccc23)C1c1ccc(Cl)cc1 (centres undefined)	Tg IFNy HTS -88
Cc1oc(-c2ccc(NC(=O)c3ccc(F)cc3F)cc2)nc1Cn1cccn1	none
O=C(CCC1Nc2c3ccccc3nc(=S)n2C1=O)NCCCN1CCN(c2ccccc2F)CC1 (centres undefined)	none
CCn1ncc(S(=O)(=O)Nc2ccc3c(c2)nc(C)n3CCO)c1C	none
COc1cccc(CNC(=O)c2c(O)c3ccccc3n(-c3ccccc3)c2=O)c1	none
CCN(CC)Cc1cn2c(n1)CN(C(=O)c1cnoc1C)CC2	none
Cc1ccc(C(=O)N2CCC3(CC2)Nc2ccc(C)c(C)c2-n2cccc23)cc1C	none
CCOC(=O)c1csc(-c2snnc2C)n1	none
COCCN(C)c1nc(C2CCN(C(=O)N(C)C)CC2)cc2c1ncn2C(C)C	none
CCc1[nH]c2ccc(CNC(=O)c3ccn[nH]3)cc2c1C	none
CCC(C(=O)N1CCN(c2ncccn2)CC1)n1c2ccccc2c2cnn(C)c(=O)c21 (centres undefined)	Tg IFNy HTS -86
COc1ccc(S(=O)(=O)N(C)C[C@H]2OCCCC[C@H](C)Oc3ccc(NC(=O)Cc4ccccc4)cc3C(=O)N([C@H](C)CO)C[C@H]2C)cc1	none
Cc1[nH]n(-c2ccccc2)c(=O)c1C(=O)c1ccccc1	none
Nc1ncc(C(=O)N2C[C@@H]3[C@@H]4CC[C@@H](C4)[C@@H]3C2)c(-c2ccccc2)n1	none
COCC(=O)N1CCc2c([nH]c3ccccc23)C1c1ccc(F)cc1 (centres undefined)	none
CCC(c1ccc(F)cc1)n1cc(C(=O)Nc2ccc3c(c2)N(C)C(=O)CO3)nn1 (centres undefined)	none
O=C(NCc1ccco1)[C@@H]1CN(Cc2cccc(F)c2F)[C@@H]2CCO[C@H]21	none
CCN(CC)CCOc1ccc(/C(=C(\Cl)c2ccccc2)c2ccccc2)cc1	Tg IFNy HTS -80.2
C=CCN(CCSc1ccccc1)C(=O)c1cccn1C	none
N#Cc1c(C(F)(F)F)cc(-c2ccccc2)nc1SCC(N)=O	none
CN1C(=O)C(F)=C[C@]2(C)[C@H]3CC[C@]4(C)[C@@H](C(=O)NCc5nc6ncccc6[nH]5)CC[C@H]4[C@@H]3CC[C@@H]12	none
O=c1[nH]nc(-c2cc3c(s2)CCCC3)o1	Tg IFNy HTS -100
O=C(Nc1ccccc1-c1n[nH]c(=S)n1-c1ccccc1)c1ccccc1	none
COc1ccc2[nH]cc(CCNc3ccc(S(=O)(=O)C(C)C)nn3)c2c1	Tg IFNy HTS -113
O=c1[nH]c2ccc(NCC#Cc3ccccc3)cc2[nH]1	Tg IFNy HTS -83
COc1ccc(Cl)cc1S(=O)(=O)N(C)CC(=O)N1CCCCCC1	none
O=C(O)c1c[nH]c2ccc(Cl)cc2c1=O	none
COc1ccc(-c2ccc([C@H]3[C@@H](C#N)N(C(=O)NC(C)C)[C@H]3CO)cc2)cc1	Tg IFNy HTS -76
O=C(CCCc1ccc(-c2ccccc2F)cc1)Nc1ccc(O)cc1	Tg IFNy HTS -80
CCN1c2cc(C)ccc2-n2cccc2C12CCN(S(=O)(=O)c1ccc3c(c1)oc(=O)n3C)CC2	none
CCOC(=O)c1cc(C(=O)OC)c(C)nc1N1CCCN(Cc2ccc(F)cc2)CC1	Tg IFNy HTS -76.7
Cc1oc(-c2ccc(C(=O)NC(C)Cc3ccco3)cc2)nc1CN1CCN(c2ccccc2)CC1 (centres undefined)	none
O=C(CNCc1ccccc1-n1cncn1)NCc1ccccc1F	none
CCn1ccc(-c2n[nH]c(=O)n2C2CCCC2)n1	none
CC1=CC(C)C(COC(=O)NC2CCCCC2)(COC(=O)NC2CCCCC2)C(C)C1 (centres undefined)	Tg IFNy HTS -100.8
O=C1N(Cc2ccccc2)C(=O)C2(CCN(Cc3c[nH]c4ccccc34)CC2)N1CCc1ccccc1	Tg IFNy HTS -77
Cn1c(=O)oc2cc(NS(=O)(=O)c3ccc4c(c3)CCC(=O)N4)ccc21	none
CCc1ccccc1NC(=O)NCC(c1cccnc1)c1c[nH]c2ccccc12 (centres undefined)	none
CC(C)c1nc(C2(S(=O)(=O)c3ccccc3)CC2)n(-c2ccccn2)n1	none
CN(C)CC1(O)CCCN(C(=O)c2ccc3ccccc3n2)C1 (centres undefined)	none
C#C[C@]1(O)CCC2C3CCC4=CC(=O)CC[C@@H]4C3CC[C@@]21CC (some centres undefined)	none
Cc1ccc(NS(=O)(=O)c2cc3c4c(c2)CCN4C(=O)CC3)cc1C	Tg IFNy HTS -95
CC(C)C[C@H](NC(=O)[C@@H](O)[C@H](N)Cc1ccccc1)C(=O)O	none
O=S1(=O)Cc2cnc(NCC3CC3)nc2[C@H]2CN(Cc3ccc(F)cc3)C[C@@H]21	none
Fc1cnc(N2CC[C@@]3(C[C@H](N4CCCC4)CCO3)C2)nc1	none
O=c1c2ccccc2oc2ccccc12	none
CN1CCCN(Cc2cnc3c(-c4ccccc4)cnn3c2)CC1	none
CSc1ccccc1NC(=O)CCC(=O)N1CCC[C@H]1CO	none
CCCCCCCCCCCCCCCC[N+](C)(C)CCN(Cc1ccc(OC)cc1)c1ncccn1	Tg IFNy HTS -84.2
Cc1cc(C)n(Cc2nc(-c3ccc(NC(=O)Cc4ccccc4F)cc3)oc2C)n1	none
CCOC(=O)C1CCN(c2nc(-c3ccc(Cl)cc3)nc3ccccc23)CC1	none
COc1ccc2oc(CNC(=O)CCNC(=O)c3ccccc3F)nc2c1	none
O=C(c1ccc(Br)cc1)N1CCc2c([nH]c3ccccc23)C1c1ccccc1 (centres undefined)	none
CNC(=O)[C@@H]1C[C@@H](N)CN1Cc1cnc(C(C)(C)C)nc1	none
CCCCC(=O)Nc1ccc(C(=O)N2CCCCC2C(=O)O)cc1 (centres undefined)	none
